HT1080 IDH1KD tx: HT-1080 IDH1 knockdown cell toxicity (counter line) | HT-1080 IDH1 knockdown viability, ATP luminescence, 48 h | Potency, µM (titrated, usually from 46.1 µM), without a hit: top-dose activity, negative = toxicity, hits mostly cytotoxic | 360,000 compounds, 2% hits | AID 686971;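 also: 0% = DMSO wells and -100% = cell-free medium wells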
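Luminescent ATP read-out (CellTiter-Glo, 10 min at room temperature) after 48 h compound exposure at 37 °C gave viability of IDH1-knockdown HT-1080 cells. Activity was normalised to DMSO and cell-free wells, then fitted as concentration-response curves.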
TGFb SMAD3 inh: inhibitors of TGF-b signaling; 410,000 compounds, 1.2% hits; Potency, µM (titrated, usually from 46.1 µM), without a hit: at the highest dose activity, negative = inhibition, hits mostly inhibitors; HepG2 CAGA-GFP TGF-b/SMAD3 reporter, GFP fluorescence, 18 h; TGF-beta stimulated, 500 pg/mL final; also: % is scaled to controls: 0 for no effect and ±100 for the full control effect; nearly all actives have a fitted effect of over 65% in size
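Smad-responsive CAGA-GFP expression was quantified in HEPG2 cells exposed to compounds and 500 pg/mL final TGF-beta for 18 h at 37 degrees C; unstimulated wells defined full inhibition.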
DT40 TDP1 CPT: DT40-hTDP1 cell growth loss with CPT | AID 686979 | chicken DT40 Tdp1-/-;hTDP1 cells + 20 nM CPT, ATP luminescence, 48 h | Potency, µM (highest dose often 46.2 µM), inactives show at the top dose activity change, negative = growth inhibition, most hits filed as inhibitors | 420,000 compounds, 12% hits; also: % is scaled to controls: 0 for no effect and ±100 for the full control effect; nearly all actives have a fitted effect of over 55% in size
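Chicken DT40 Tdp1-/- cells complemented with human TDP1, 400 cells/well, exposed to compounds plus 20 nM camptothecin for at least 48 h at 37 C; viability read as ATP content by CellTiter-Glo luminescence.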
HT1080-NT tox: kills 2HG-producing HT-1080-NT fibrosarcoma cells; Potency, µM (highest dose often 46.1 µM), inactives show at the top dose activity, negative = less viability, actives largely listed as cytotoxic; 360,000 compounds, 1.6% hits; HT-1080-NT fibrosarcoma viability, CellTiter-Glo ATP luminescence, 48 h; AID 686970;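 also: NT is the 2HG producing partner of a matched IDH1 knockdown line; 0% = DMSO-treated cells and -100% = media-only wells without cells; nearly all actives have a fitted effect of over 55% in size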
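Fibrosarcoma NT cells, 750 per well in 5% FBS RPMI, were exposed to compound for 48 hours. Viability: CellTiter-Glo luminescence.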
TDP1 cell noCPT: qHTS for Inhibitors of human tyrosyl-DNA phosphodiesterase 1 (TDP1): qHTS in cells in absence of CPT. DT40 Tdp1-/- hTDP1 cells, no CPT, ATP luminescence, 48 h. Potency, µM (series often up to 46.2 µM), for inactives: at the top dose activity change, negative = growth inhibition, actives largely listed as inhibitors. 420,000 compounds, 15% hits. AID 686978, 2013; also: % is scaled to controls: 0 for no effect and ±100 for the full control effect; nearly all actives have a fitted effect of over 55% in size
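DT40 Tdp1-/-;hTDP1 cells, no CPT (DMSO vehicle only), 400 cells/well; compounds pin-transferred; ≥48 hr, 37 °C; CellTiter-Glo 30 min RT dark, luminescence read.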
HepG2 tox: kills HepG2 cells in TGF-b inhibitor counter-screen | HepG2 CAGA-GFP viability, ATP luminescence, 18 h | Potency, µM (series often up to 46.1 µM), inactives show at the top dose activity change, negative = cytotoxicity, actives largely listed as cytotoxic | 410,000 compounds, 0.76% hits | AID 588856
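HepG2 CAGA-GFP cells (1000/well, DMEM with 1% FBS) received compound, then TGF-beta at 500 pg/mL final, and were incubated 18 hours at 37 degrees C. Viability was read by CellTiter-Glo luminescence. Media-only wells were set as complete cell-killing and DMSO as no toxicity.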
* = called active by the depositor; ? = inconclusive; nt = no result given. Compounds with a hit are over-represented: about 17% of the library has one in this group of screens. Calls follow the shape of the dose curve; as a rule, active = well fitted curve in the direction sought with a large enough effect; inconclusive = small, poorly fitted or top-dose-only effect, or another doubt; inactive = no such curve, though single readings can be large; an effect the other way counts as inactive or inconclusive. Potency is read from the fitted curve at half-maximal effect.

SMILES	HT1080 IDH1KD tx	TGFb SMAD3 inh	DT40 TDP1 CPT	HT1080-NT tox	TDP1 cell noCPT	HepG2 tox
CCN1CCc2c(sc(-n3cccc3)c2C(C)NC(=O)Nc2cc(Cl)c(OC)cc2OC)C1 (stereo not drawn)	nt	?	18.4µM*	nt	18.4µM*	-47.6%
CCN(CC(=O)NCc1cccs1)C(=O)CCC(=O)c1ccc(C)cc1	-0.4%	-4.4%	7.3%	8.2%	-6.7%	8.4%
COc1cccc(NC(=O)CSc2nc3c([nH]c4ccccc43)c(=O)n2-c2cccc(Cl)c2)c1	nt	-3.3%	?	nt	-42.8%	5.9%
COCCCn1c(=O)c2sccc2n2c(CCCC(=O)Nc3cc(C)cc(C)c3)nnc12	nt	?	?	nt	?	5.8%
COc1ccc(CNCc2c(C(=O)O)c(C)n(Cc3ccc(Cl)cc3)c2C)c(OC)c1	nt	-13.2%	?	nt	?	-23.5%
COCCCNC(=O)C[C@H]1C[C@H](C(=O)N2CCCCC2)[C@@]2(C)c3[nH]c4ccc(Cl)cc4c3CCN2C1=O	-3.1%	5.4%	20.6µM*	-0.3%	13µM*	3.1%
C[C@@H]1CN([C@H](C)CO)S(=O)(=O)c2ccc(C#Cc3ccccc3F)cc2O[C@@H]1CN(C)C(=O)Cc1ccccc1	?	-80.1%	14.6µM*	?	13µM*	6.7%
O=C1CCCC2=C1C(c1cccs1)n1nc(SCc3ccccc3F)nc1N2 (stereo not drawn)	-17.1%	?	11.6µM*	-4.0%	23.1µM*	-16.8%
COc1ccc(-c2coc3c(C(=O)Nc4cccc(C(C)=O)c4)cccc23)c(C)c1	?	-0.2%	18.4µM*	-18.7%	20.6µM*	-3.9%
COC(=O)c1ccc(CCc2cc(O)c(Br)cc2O)cc1	-28.3%	?	2.06µM*	-29.3%	2.31µM*	-29.1%
Cc1nn(CC(=O)NCCc2ccc(Cl)cc2)c(=O)c2cc3cc(F)ccc3n12	nt	21.6%	-3.9%	nt	-0.9%	0.1%
Nc1nc(-c2ccc3c(c2)NC(=O)CO3)cs1	-12.9%	1.6%	?	-2.0%	-25.1%	1.6%
C#CCOCCOCCOCCNc1nc(N2CCN(C(=O)CCCCCCCCCCNC(=O)[C@H](CCCCN)n3cc(C[C@@H](C)CC)nn3)CC2)nc(N2CCN(C(=O)CCCCCCCCCCNC(=O)[C@H](CCCCN)n3cc(C[C@@H](C)CC)nn3)CC2)n1	?	?	8.2µM*	?	9.2µM*	10µM*
Cc1cccc(C)c1NC(=S)NC(=O)c1cccc(Cl)c1	17.7%	3.0%	?	8.6%	?	-2.6%
COc1cccc(CNC(=O)CCc2c(C)c3cc4c(C)coc4cc3oc2=O)c1	nt	3.9%	13µM*	nt	16.4µM*	-5.3%
CCCCCCCCCCn1ccc(=N)cc1	10.3µM*	?	0.0058µM*	?	0.0184µM*	-49.0%
CCOC(=O)c1ccc2c(c1)N(Cc1cccc([N+](=O)[O-])c1)C(=O)c1ccccc1S2	nt	0.6%	nt	nt	nt	-2.5%
CC(C)Cn1c(SCc2cccc(F)c2)nc2ccsc2c1=O	nt	-20.2%	14.6µM*	nt	29.1µM*	-22.1%
COc1ccc(CCNC(=O)c2cc3c(s2)-c2c(C)cccc2OC3)c(OC)c1	nt	-10.1%	?	nt	?	-30.6%
CC(C)(C)OC(=O)NN1CC(=O)N2Cc3[nH]c4ccccc4c3C[C@H]2C1=O	12.0%	5.6%	-1.5%	6.8%	16.9%	-2.6%

Screens deposited in PubChem BioAssay by National Center for Advancing Translational Sciences (NCATS).
